# Screening data from PubChem.
# A selection: hits, their analogues and other compounds. The true share with any hit is near 12%.
# JMJD2A Tudor – qHTS Assay for Inhibitors of JMJD2A-Tudor Domain; AID 504339, 2011; 390,000 tested, 4.4% active; Lysine-specific demethylase 4A (Homo sapiens), O75164; Potency, µM (top dose mostly 114 µM), for the others: at the top dose activity change, negative = inhibition, usual class: inhibitors; AlphaScreen JMJD2A-Tudor / H3K4me3 peptide binding; further: on the % scale 0 is the no-effect control and ±100 the full control effect; nearly all actives have a fitted effect of over 50% in size
# HP1b chromo inh – HTS for Inhibitors of HP1-beta Chromodomain Interactions with Methylated Histone Tails; Chromobox protein homolog 1 (Homo sapiens), P83916; AlphaScreen HP1-beta / biotin-H3K9me3 peptide binding; Potency, µM (highest dose often 114 µM), for inactives: at the top dose activity change, negative = inhibition, hits mostly inhibitors; 390,000 tested, 0.56% active; further: nearly all actives have a fitted effect of over 70% in size
#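 Compound inhibition of the preformed complex between 50 nM HP1-beta and 50 nM biotinylated H3K9me3 peptide was read by AlphaScreen. Buffer was PBS pH 7.4 with 0.01% Tween-20. Incubations ran 30 min at room temperature, with 10 ug/mL donor/acceptor beads.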
# G9a block – qHTS Assay for Inhibitors of Histone Lysine Methyltransferase G9a; Histone-lysine N-methyltransferase EHMT2 (Homo sapiens), Q96KQ7; G9a H3K9 monomethylation, AlphaScreen, 2 h; Potency, µM (titrated, usually from 102 µM), without a hit: top-dose activity, negative = inhibition, usual class: inhibitors; 350,000 tested, 8.8% active; further: on the % scale 0 is the no-effect control and ±100 the full control effect; nearly all actives have a fitted effect of over 75% in size
#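 Methyltransferase reactions run at room temperature for 2 h (20 nM enzyme, 500 nM biotin-H3K9 peptide, 20 uM SAM) after a 15 min compound preincubation; product detected by AlphaScreen beads and anti-H3K9me1 antibody.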
# Sfp inh – qHTS Assay for Inhibitors of Bacillus subtilis Sfp phosphopantetheinyl transferase (PPTase) | Potency, µM, without a hit: largest response in the series, negative = inhibition, actives largely listed as inhibitors | Biochemical Sfp PPTase activity, qHTS | 310,000 tested, 3.5% active | AID 1490, 2009 | 4'-phosphopantetheinyl transferase ffp (Bacillus subtilis), Q9F4F7;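 further: the enzyme is Sfp with the accession as filed and its product quenches rhodamine fluorescence; 0% = enzyme reaction without inhibitor and -100% = no enzyme wells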
#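 Sfp 15 nM + cpd, 15 min RT; start w/ rhodamine-CoA 5 uM, BHQ-2-YbbR 12.5 uM (final); 50 mM Hepes pH 7.6, 10 mM MgCl2, 0.01% NP-40, 0.01% BSA; read 525/598 nm at 0 and 30 min.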
# L3MBTL1 block – qHTS Assay for the Inhibitors of L3MBTL1. Lethal(3)malignant brain tumor-like protein 1 (Homo sapiens), Q9Y468. AlphaScreen L3MBTL1–H3K9me1 peptide binding. Potency, µM (highest dose often 57.1 µM), without a hit: at the highest dose activity, negative = inhibition, usual class: inhibitors. 230,000 tested, 0.66% active; further: on the % scale 0 is the no-effect control and ±100 the full control effect; nearly all actives have a fitted effect of over 60% in size
#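 Displacement of a biotinylated histone H3(1-15) peptide monomethylated at Lys9 (75 nM) from L3MBTL1 (50 nM) was measured by AlphaScreen after a 30 min room-temperature compound incubation; cefsulodin titration served as intraplate control.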
# BAZ2B inh – qHTS Assay for Inhibitors of BAZ2B; Potency, µM (titrated, usually from 114 µM), for the others: at the highest dose activity change, negative = inhibition, hits mostly inhibitors; 360,000 tested, 4.4% active; AlphaScreen BAZ2B-H3K14Ac peptide displacement; further: on the % scale 0 is the no-effect control and ±100 the full control effect; nearly all actives have a fitted effect of over 60% in size
#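 AlphaScreen displacement of biotin-H3(5-23)K14Ac peptide (50 nM final) from BAZ2B (50 nM final) in PBS pH 7.4, 0.01% Tween-20; complex preformed 30 min RT, then compounds (top 110 uM) 30 min RT, beads 20 min dark.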
# * marks the source's active call; other numbers are inactive results; ? = inconclusive; nt = no result shown; [ ] = another dose, or the depositor's remark. The call rests on the fitted dose curve; in most records, active means well fitted curve in the direction sought with a large enough effect; inconclusive means small, poorly fitted or top-dose-only effect, or another doubt; inactive means no such curve, though single readings can be large; an effect the other way counts as inactive or inconclusive. Potency means the concentration at half of the fitted maximal effect.
SMILES,JMJD2A Tudor,HP1b chromo inh,G9a block,Sfp inh,L3MBTL1 block,BAZ2B inh
Oc1nc(Nc2ccc(F)cc2)sc1/C=C1\C=Nc2ccccc21,-20%,20%,10%[59 µM],1%,0%,-15%
Cc1ccc(-n2nnnc2SCC(=O)N(CC(C)C)c2c(N)n(CC(C)C)c(=O)[nH]c2=O)cc1,-14%,28%,-32%,5%,6%,-6%
Cn1cccc1C(=O)NC(=O)CSc1cccc[n+]1[O-],-10%,13%,28µM*,?,-9%,-37%
C#CCOCCOCCOCCNc1nc(N2CCN(C(=O)[C@H](CCCN=C(N)N)n3cc(C(N)[C@@H](C)CC)nn3)CC2)nc(N2CCN(C(=O)[C@H](CCC(=O)O)n3cc([C@@H](N)[C@H](C)CC)nn3)CC2)n1 (some centres not stated),?,8%,nt,nt,3%,nt
Cc1ccc(/C=N/NC(=O)c2cccc(S(=O)(=O)Nc3ccccc3Cl)c2)s1,?,-2%,50µM*,0%,-2%,4%
COc1ccc2c(c1)c(/C=N/Nc1nc3ccccc3[nH]1)c(C)n2C,?,-11%,nt,11µM*,?,28µM*
COc1ccc(OC)c(NC(=O)COCc2cc(-c3ccco3)on2)c1,-8%,-9%,-20%[59 µM],nt,nt,-23%
O=C(Nc1nnc(-c2ccccc2)s1)c1ccc(Cl)c(S(=O)(=O)N2CCOCC2)c1,nt,nt,-28%,1%,2%,9%
CCOC(=O)Cn1c(=O)oc2cc(S(=O)(=O)N3CCN(c4ccc(F)cc4)CC3)ccc21,-6%,66%,9%[59 µM],nt,nt,32%
CN(C)c1ccc(C(CNC(=O)c2ccccc2Cl)N2CCc3ccccc32)cc1 (configuration not stated),18µM*,?,14µM*,nt,nt,13µM*
CC1=C(C(=O)Nc2ccccc2)C(c2ccco2)C(C#N)=C(SCc2ccccc2)N1 (configuration not stated),nt,nt,?,4%,nt,-32%
Cc1ccc(C(=O)Nc2ccc(N3CCN(C(=O)c4ccco4)CC3)cc2)cc1,79µM*,-7%,2%,5%,-18%,-28%
COCC(C)N=C1NN=C(c2cccs2)C(CC(=O)O)S1 (configuration not stated),-7%,11%,50µM*,35µM*,-6%,-31%
Nc1ccc(C(=O)Nc2ccc3cc(S(=O)(=O)O)ccc3c2)cc1,-3%,21%,nt,nt,nt,nt
CC(CC1C(C#N)=C(N)SC(N)=C1C#N)c1ccccc1 (configuration not stated),56µM*,13%,10µM*,7.9µM*,5%,-23%
Cc1noc(NS(=O)(=O)c2ccc(NC(=O)CSc3nc4c(cc3C#N)CCC4)cc2)c1C,25µM*,-1%,7.1µM*,50µM*,-3%,?
